Data on nine compounds can be found in PubChem BioAssay (NCI).

This is part of a sample that, as a whole, favours compounds with a hit. Of some 83,000 tested, about 20% had one in any assay.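 In brief: 96-well plates, 48 h treatment, single concentration, percent growth endpoint.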 A number with no mark means an inactive call. The source made the active and inactive calls. How the source made its calls: active means growth percent below 10; inactive means the rest.

Test systems include SK-MEL-2 melanoma; EKVX NSCLC; SN12C renal; UO-31 renal; TK-10 renal; ACHN renal; CAKI-1 renal; A498 renal; CCRF-CEM leukemia; RPMI-8226 leukemia; OVCAR-8 ovarian; OVCAR-5 ovarian; OVCAR-4 ovarian; SK-OV-3 ovarian; IGROV1 ovarian; OVCAR-3 ovarian; HS 578T breast; NCI/ADR-RES ovarian; SR leukemia.
What all share (test): NCI-60 one-dose screen, 48 h (100 = growth as untreated, 0 = no growth, -100 = all killed)
What all share (details): 10 µM unless noted

Consider `O=C(Nc1ccc(-n2cc(-c3ccncc3)c(-c3ccc(Cl)c(O)c3)n2)cc1)N1CCOCC1`, for which the growth in the experiment with SK-MEL-2 melanoma was 110%; in the experiment with EKVX NSCLC, 102%; in the experiment with SN12C renal it was 99.2%; in the experiment with UO-31 renal it was 75.6%; in the experiment with TK-10 renal, 117%; in the experiment on ACHN renal it was 97.6%. Further, the growth is 105% in the experiment with CAKI-1 renal; 121% with A498 renal; 112% in the experiment with CCRF-CEM leukemia; 106% in the experiment with RPMI-8226 leukemia; 105% with OVCAR-8 ovarian; 101% in the experiment with OVCAR-5 ovarian. In addition, the growth with OVCAR-4 ovarian was 104%; with SK-OV-3 ovarian, 96.4%; in the experiment on IGROV1 ovarian it was 97.3%; in the experiment on OVCAR-3 ovarian it was 109%; in the experiment on HS 578T breast, 105%; in the experiment on NCI/ADR-RES ovarian it was 106%.

As to `CNC(=O)c1cc(Oc2cccc3nc(Nc4ccc(F)c(Cl)c4)ccc23)ccn1`, the growth was 90.8% in the experiment with SK-MEL-2 melanoma; 69.5% in the experiment with EKVX NSCLC; 60.4% in the experiment on SN12C renal; 68.7% with UO-31 renal; 52.9% in the experiment on TK-10 renal; 75.3% in the experiment with ACHN renal. In addition, the growth is 97% in the experiment with CAKI-1 renal; 60.4% with A498 renal; 60.3% with CCRF-CEM leukemia; 54.1% with RPMI-8226 leukemia; 44.8% in the experiment with OVCAR-8 ovarian; 91.9% in the experiment with OVCAR-5 ovarian. For the same compound, the growth is 40.1% in the experiment on OVCAR-4 ovarian; 70.1% in the experiment with SK-OV-3 ovarian; 44.5% in the experiment with IGROV1 ovarian; 64.6% in the experiment with OVCAR-3 ovarian; 70% in the experiment on HS 578T breast; 57.4% in the experiment on NCI/ADR-RES ovarian.

Take `COc1cc(Cn2ncc3ccc(NC(=O)c4cc5ccccc5oc4=N)cc32)cc(OC)c1OC`: the growth with SK-MEL-2 melanoma is 88%; in the experiment with EKVX NSCLC, 71.5%; with SN12C renal, 87.2%; in the experiment on UO-31 renal, 51.3%; in the experiment on TK-10 renal, 91.4%; in the experiment with ACHN renal it was 57.1%. Further, the growth was 82.4% in the experiment on CAKI-1 renal; 98.3% with A498 renal; 52.2% in the experiment with CCRF-CEM leukemia; 51.7% in the experiment on RPMI-8226 leukemia; 86.8% in the experiment with OVCAR-8 ovarian; 58.3% with OVCAR-5 ovarian. For the same compound, the growth is 86.6% in the experiment with OVCAR-4 ovarian; 79.4% in the experiment with SK-OV-3 ovarian; 46% in the experiment with IGROV1 ovarian; 38.8% in the experiment on OVCAR-3 ovarian; 90% in the experiment on HS 578T breast; 50% with NCI/ADR-RES ovarian.

For the compound `CCN1C(=O)N(CC)C2Nn3c(s/c(=C\c4cccc([N+](=O)[O-])c4)c3=O)=NC21` (stereo unspecified), the growth is 73.3% in the experiment on SK-MEL-2 melanoma; 72.7% in the experiment with EKVX NSCLC; 48.6% in the experiment with SN12C renal; 56.8% with UO-31 renal; 17.9% in the experiment with TK-10 renal; 50.5% in the experiment on ACHN renal. In addition, the growth was 35.3% with CAKI-1 renal; 5.28% (active) in the experiment with A498 renal; 46% in the experiment on CCRF-CEM leukemia; 64.8% in the experiment on RPMI-8226 leukemia; 44.7% with OVCAR-8 ovarian; 45.4% in the experiment on OVCAR-5 ovarian. The growth is 51.7% in the experiment on SK-OV-3 ovarian; 53.1% with IGROV1 ovarian; 9.24% (active) with OVCAR-3 ovarian; 41.3% in the experiment with HS 578T breast; 16.1% in the experiment with NCI/ADR-RES ovarian.

Regarding `O=[N+]([O-])c1ccc(OCCO)cc1`, the growth in the experiment on SK-MEL-2 melanoma is 105%; with EKVX NSCLC it was 92.8%; in the experiment with SN12C renal, 101%; with UO-31 renal it was 86.2%; with TK-10 renal it was 117%; in the experiment with ACHN renal, 104%. Moreover, the growth with CAKI-1 renal was 93.1%; with A498 renal it was 90.6%; with CCRF-CEM leukemia, 96.2%; in the experiment on RPMI-8226 leukemia it was 101%; with OVCAR-8 ovarian it was 98.7%; in the experiment with OVCAR-5 ovarian it was 97.1%. The growth in the experiment on OVCAR-4 ovarian is 102%; in the experiment with SK-OV-3 ovarian it was 103%; in the experiment with IGROV1 ovarian, 105%; in the experiment on OVCAR-3 ovarian, 99.9%; in the experiment on HS 578T breast, 99.5%; with NCI/ADR-RES ovarian, 97.8%.

In the case of `CCOc1c(C#N)nnc2c(C#N)c(NC(=O)c3ccccc3)nn12`, the growth in the experiment with SK-MEL-2 melanoma was 112%; in the experiment with EKVX NSCLC, 93.8%; in the experiment on SN12C renal, 100%; in the experiment with UO-31 renal, 86.3%; in the experiment on TK-10 renal, 116%; with ACHN renal, 98.4%. Moreover, the growth with CAKI-1 renal was 93.7%; in the experiment on A498 renal it was 93.4%; in the experiment on CCRF-CEM leukemia, 102%; with RPMI-8226 leukemia, 111%; with OVCAR-8 ovarian it was 93.8%; with OVCAR-5 ovarian, 102%. Besides, the growth in the experiment on OVCAR-4 ovarian was 110%; with SK-OV-3 ovarian, 97.1%; in the experiment on IGROV1 ovarian, 101%; with OVCAR-3 ovarian, 106%; in the experiment on HS 578T breast it was 99.8%; in the experiment with NCI/ADR-RES ovarian, 100%.

For the compound `N[C@@H](CCCCNCC(=O)O)C(=O)O`, the growth is 115% with SK-MEL-2 melanoma; 96.9% in the experiment on EKVX NSCLC; 101% in the experiment with SN12C renal; 91% in the experiment with UO-31 renal; 98.1% in the experiment with TK-10 renal; 96.8% in the experiment with ACHN renal. In addition, the growth with CAKI-1 renal was 96.9%; with A498 renal it was 85.4%; in the experiment with CCRF-CEM leukemia it was 109%; in the experiment on RPMI-8226 leukemia, 116%; in the experiment on OVCAR-8 ovarian, 105%; in the experiment with OVCAR-5 ovarian, 102%. Further, the growth with OVCAR-4 ovarian was 101%; in the experiment with SK-OV-3 ovarian, 103%; in the experiment with IGROV1 ovarian, 108%; with OVCAR-3 ovarian it was 114%; in the experiment with HS 578T breast, 98.2%; in the experiment with NCI/ADR-RES ovarian, 101%.

As to `O=c1ssc(Cl)c1-c1ccccc1`, the growth in the experiment on SK-MEL-2 melanoma was 155%; in the experiment with EKVX NSCLC, 94.9%; in the experiment on SN12C renal, 93.9%; in the experiment with UO-31 renal, 74.6%; with TK-10 renal it was 126%; in the experiment with ACHN renal, 104%. Further, the growth in the experiment on CAKI-1 renal is 90.5%; in the experiment on A498 renal it was 108%; with CCRF-CEM leukemia, 98.1%; in the experiment with RPMI-8226 leukemia, 111%; in the experiment with OVCAR-8 ovarian it was 89.4%; in the experiment with OVCAR-5 ovarian it was 88.7%. Besides, the growth in the experiment on OVCAR-4 ovarian was 98.4%; in the experiment with SK-OV-3 ovarian, 118%; in the experiment with IGROV1 ovarian it was 83.7%; in the experiment with OVCAR-3 ovarian, 126%; with HS 578T breast it was 104%; in the experiment on NCI/ADR-RES ovarian, 95.9%.

In the case of `O=C(NCCNc1cc(-c2cn(-c3ccccc3)nc2-c2cccc(O)c2)ccn1)Nc1ccccc1`, the growth was 86.4% in the experiment with SK-MEL-2 melanoma; 71.4% with EKVX NSCLC; 77.4% in the experiment with SN12C renal; 58.6% with UO-31 renal; 124% in the experiment on TK-10 renal; 88.5% with ACHN renal. The growth in the experiment on CAKI-1 renal is 80.1%; in the experiment on A498 renal it was 80.8%; with CCRF-CEM leukemia it was 79.3%; in the experiment with SR leukemia, 2.22% (active); in the experiment on RPMI-8226 leukemia it was 60.1%; with OVCAR-8 ovarian, 74.3%. For the same compound, the growth was 92.4% in the experiment on OVCAR-5 ovarian; 65.1% in the experiment with SK-OV-3 ovarian; 67% with IGROV1 ovarian; 82.3% in the experiment on OVCAR-3 ovarian; 50.5% in the experiment on HS 578T breast; 75.4% in the experiment with NCI/ADR-RES ovarian.
